The nature of experiment [1]: qHTS for differential inhibitors of proliferation of Plasmodium falciparum line D10 (AID 1877).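 Further: parasites grown with compound for 72 h before DNA staining.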 Further: potency means the concentration at half of the fitted maximal effect.
Experiment [2] in a line: qHTS for differential inhibitors of proliferation of Plasmodium falciparum line Dd2 (AID 1882). Further: series mostly up to about 29 µM; nearly all actives have a fitted effect of over 65% in size. The settings on record: Potency: Plasmodium falciparum Dd2 proliferation inhibition. A digest of the protocol:
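SYBR Green DNA fluorescence (ex 485, em 535 nm) after overnight lysis quantifies parasite growth; compound exposure lasted 72 h at 37 C on infected red cells at 2.5% hematocrit, 0.3% parasitemia (final). Artemisinin 0.29 uM and vehicle wells define normalization.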

A short description of experiment [3]: qHTS for differential inhibitors of proliferation of Plasmodium falciparum line W2 (AID 1883).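 Further: parasites grown with compound for 72 h before lysis and staining.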 Further: potency means the concentration at half of the fitted maximal effect. The settings on record: Potency: Plasmodium falciparum W2 proliferation inhibition. (In general: Quantitative high-throughput screening tests each substance at several concentrations.)
Experiment [4] deals with Ferritin light chain (Equus caballus) (UniProt P02791). Put plainly: qHTS Validation Assay for Identification of Novel General Anesthetics (AID 2323). Further: series mostly up to about 77 µM. The gist of the method: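 Competitive displacement of the profluorescent anesthetic 1-AMA (50% saturated, PBS) from 10 uM apoferritin, 10 min, room temperature. Activity is normalized 380/535 nm fluorescence; concentration-response fitted with a four-parameter Hill equation.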

Experiment [5] deals with ATP-dependent DNA helicase Q1 (Homo sapiens) (UniProt P46063). Put plainly: qHTS Validation Assay for Inhibitors of RecQ-Like Dna Helicase 1 (RECQ1) (AID 2353). The gist of the method:
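RECQ1T1 50 nM; forked duplex (20 bp + 30-nt ss tails) 200 nM, ATP 2 mM final; pH 8.0, 2 mM MgCl2, 2.5 ug/ml poly(dI-dC); 15 min compound preincubation; discontinuous kinetic read over 2 h at RT.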

Experiment [6] deals with RecQ-like DNA helicase BLM (Homo sapiens) (UniProt P54132). As to the kind of experiment: qHTS Validation Assay for Inhibitors of Bloom's syndrome helicase (BLM) (AID 2364). Further: potency means the concentration at half of the fitted maximal effect. A digest of the protocol:
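Forked 20-bp duplex substrate (200 nM, TAMRA/BHQ-2) plus 2 mM ATP added after 15 min compound preincubation with 50 nM enzyme, pH 8.0, poly(dI-dC) 2.5 ug/ml. Strand separation followed by fluorescence (525/598 nm) over 2 h, normalized to enzyme-free and DMSO controls.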

The nature of experiment [7]: qHTS for differential inhibitors of proliferation of Plasmodium falciparum line HB3 (AID 1886).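 Further: parasites grown with compound for 72 h before SYBR Green readout.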 Further: potency means the concentration at half of the fitted maximal effect. Conditions: Potency: Plasmodium falciparum HB3 proliferation inhibition.
Experiment [8] in a line: qHTS Assay for Modulators of Human Peripheral Myelin Protein 22 (PMP22) Expression/Activity (AID 1967; active means well fitted curve in the direction sought with a large enough effect in the signal ratio; the % refers to the signal ratio). The gist of the method:
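Readout is the corrected green/red luminescence ratio after 24 h compound exposure, normalised to untreated cells (0%). Engineered MSC80 mouse Schwann cells express green luciferase from the mouse Pmp22 promoter and red luciferase from EF-alpha as internal control.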

Records with an inconclusive call do not appear. Activity calls are given as the source filed them. Unless noted, the call rests on the fitted dose curve; in most records, active means well fitted curve in the direction sought with a large enough effect; inconclusive means small, poorly fitted or top-dose-only effect, or another doubt; inactive means no such curve, though single readings can be large; an effect the other way counts as inactive or inconclusive.

Consider 36 compounds from PubChem BioAssay (NCATS).

Chain of ATP-dependent DNA helicase Q1 (Homo sapiens) (P46063 whole entry, looked up): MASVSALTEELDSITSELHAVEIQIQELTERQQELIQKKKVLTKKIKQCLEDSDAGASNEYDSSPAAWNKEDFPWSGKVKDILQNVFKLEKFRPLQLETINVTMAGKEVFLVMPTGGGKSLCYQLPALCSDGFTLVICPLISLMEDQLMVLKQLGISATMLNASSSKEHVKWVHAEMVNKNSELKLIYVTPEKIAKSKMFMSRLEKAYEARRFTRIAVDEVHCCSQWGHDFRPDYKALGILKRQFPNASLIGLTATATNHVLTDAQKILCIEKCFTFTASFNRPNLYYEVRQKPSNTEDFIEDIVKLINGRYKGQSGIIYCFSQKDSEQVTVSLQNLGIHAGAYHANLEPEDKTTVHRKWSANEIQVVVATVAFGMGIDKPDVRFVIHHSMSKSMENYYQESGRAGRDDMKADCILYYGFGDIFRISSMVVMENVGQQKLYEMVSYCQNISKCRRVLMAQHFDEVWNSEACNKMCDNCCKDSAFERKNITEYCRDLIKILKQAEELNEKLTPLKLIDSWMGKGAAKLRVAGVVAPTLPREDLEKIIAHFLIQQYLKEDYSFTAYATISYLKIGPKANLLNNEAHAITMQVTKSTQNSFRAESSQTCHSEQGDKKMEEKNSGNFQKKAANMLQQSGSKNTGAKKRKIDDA
Chain of RecQ-like DNA helicase BLM (Homo sapiens) (P54132 whole entry, looked up): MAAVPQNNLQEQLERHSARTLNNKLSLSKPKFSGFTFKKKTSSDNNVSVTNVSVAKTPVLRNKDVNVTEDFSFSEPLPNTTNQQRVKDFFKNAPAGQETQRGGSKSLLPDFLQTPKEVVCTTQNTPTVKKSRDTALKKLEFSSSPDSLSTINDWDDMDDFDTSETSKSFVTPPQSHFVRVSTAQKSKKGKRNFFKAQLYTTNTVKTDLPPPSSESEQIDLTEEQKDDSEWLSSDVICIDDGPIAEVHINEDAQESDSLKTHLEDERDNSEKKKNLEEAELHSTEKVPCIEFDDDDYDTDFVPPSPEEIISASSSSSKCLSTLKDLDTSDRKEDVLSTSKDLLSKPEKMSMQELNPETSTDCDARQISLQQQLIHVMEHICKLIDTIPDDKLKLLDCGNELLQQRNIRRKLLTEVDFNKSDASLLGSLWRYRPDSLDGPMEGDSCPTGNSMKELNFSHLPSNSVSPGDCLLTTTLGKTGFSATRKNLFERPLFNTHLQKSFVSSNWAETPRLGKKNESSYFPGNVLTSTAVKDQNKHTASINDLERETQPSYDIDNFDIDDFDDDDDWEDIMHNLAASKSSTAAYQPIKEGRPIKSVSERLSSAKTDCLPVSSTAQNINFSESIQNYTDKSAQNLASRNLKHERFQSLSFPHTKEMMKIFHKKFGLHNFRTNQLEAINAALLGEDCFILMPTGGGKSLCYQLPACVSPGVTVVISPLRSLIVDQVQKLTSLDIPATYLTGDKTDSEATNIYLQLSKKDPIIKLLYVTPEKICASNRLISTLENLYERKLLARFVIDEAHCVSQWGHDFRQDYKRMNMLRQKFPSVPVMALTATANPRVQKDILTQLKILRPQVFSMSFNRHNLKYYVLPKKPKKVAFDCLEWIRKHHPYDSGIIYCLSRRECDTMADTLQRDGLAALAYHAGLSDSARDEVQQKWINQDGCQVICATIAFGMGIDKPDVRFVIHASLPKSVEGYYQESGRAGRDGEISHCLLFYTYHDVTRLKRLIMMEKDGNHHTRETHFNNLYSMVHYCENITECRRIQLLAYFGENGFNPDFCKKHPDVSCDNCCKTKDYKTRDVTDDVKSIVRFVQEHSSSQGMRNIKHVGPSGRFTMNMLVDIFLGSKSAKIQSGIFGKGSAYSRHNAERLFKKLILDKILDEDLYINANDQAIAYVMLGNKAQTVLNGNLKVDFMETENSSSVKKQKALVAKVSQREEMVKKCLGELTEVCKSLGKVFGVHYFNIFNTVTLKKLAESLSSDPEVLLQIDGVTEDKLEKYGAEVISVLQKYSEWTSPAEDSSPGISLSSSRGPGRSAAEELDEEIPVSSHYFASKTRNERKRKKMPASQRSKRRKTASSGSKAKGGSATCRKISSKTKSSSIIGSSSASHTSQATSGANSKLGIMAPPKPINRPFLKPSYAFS
Chain of Ferritin light chain (Equus caballus) (P02791 2-175 limits assumed): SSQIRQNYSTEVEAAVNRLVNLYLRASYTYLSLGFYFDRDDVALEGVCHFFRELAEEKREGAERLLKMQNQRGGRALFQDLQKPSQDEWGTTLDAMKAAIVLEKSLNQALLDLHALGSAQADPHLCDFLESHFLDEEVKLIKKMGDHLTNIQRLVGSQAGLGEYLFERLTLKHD

For the compound `Nn1nnc2ccccc21`, the figures for the Potency in experiment [1] and in experiment [3] were 12.6 µM (active) and 17.8 µM (active), respectively. The Potency result in experiment [2], in experiment [4], in experiment [5] and in experiment [6] was “inactive” in each case.
On to `Oc1cc(O)c2c(c1)O[C@H](c1ccc(O)c(O)c1)[C@@H](O)C2`, for which the Potency result in experiment [1], in experiment [2], in experiment [7], in experiment [4] and in experiment [5] was “inactive” throughout.
Regarding `COc1cc2c(CCNC(C)=O)c[nH]c2cc1O`, the Potency result in experiment [1], in experiment [2], in experiment [7], in experiment [4], in experiment [5] and in experiment [6] was “inactive” throughout.
With `O=c1[nH]c2cc(Cl)ccc2c(O)c1-c1ccc(Oc2ccccc2)cc1`, the Potency entry in experiment [1], in experiment [2], in experiment [7], in experiment [4] and in experiment [5] was “inactive” throughout.
Consider `COCc1nc2c([nH]1)c(=O)n(C)c(=O)n2CC(C)C`, for which the Potency result in experiment [1], in experiment [2], in experiment [7], in experiment [4] and in experiment [5] was “inactive” each time. Further, the call in experiment [8] was inactive.
As to `Clc1nccc2c1ccc1ccccc12`, the Potency entry in experiment [1], in experiment [2], in experiment [7], in experiment [4], in experiment [5] and in experiment [6] was “inactive” throughout.
As to `Cc1cc2c(cc1Cl)N(C(=O)Nc1ccnc3ccccc13)CC2`, the Potency result in experiment [1], in experiment [2], in experiment [7], in experiment [4] and in experiment [5] was “inactive” each time.
`O=c1onc2n1-c1cc(Br)ccc1OC2`: the Potency entry in experiment [1], in experiment [2], in experiment [7], in experiment [4] and in experiment [5] was “inactive” in each case.
Take `CCCCCCC/C=C\CCCCCCCCC(=O)O`: the Potency result in experiment [1], in experiment [2], in experiment [3] and in experiment [7] was “inactive” in each case. Also, the Potency in experiment [6] is 28.2 µM (active).
On to `COC(=O)[C@H](NC(=O)c1cc(-c2ccccc2)nc2ccccc12)c1ccccc1`, for which the Potency result in experiment [1], in experiment [2], in experiment [4] and in experiment [5] was “inactive” in each case. Further, in experiment [3], the Potency is 12.6 µM (active).
For `C[C@H](O)C(=O)C1=Nc2c(nc(N)[nH]c2=O)NC1`, the Potency result in experiment [1], in experiment [2], in experiment [7], in experiment [4] and in experiment [5] was “inactive” each time. The outcome in experiment [8] was inactive.
`c1ccc2nc(C3=NCCN3)ccc2c1`: the Potency entry in experiment [1], in experiment [2], in experiment [7], in experiment [4], in experiment [5] and in experiment [6] was “inactive” each time.
As to `COc1cc(CNC(=O)CCCCCCC(C)C)ccc1O`, the Potency result in experiment [1], in experiment [2], in experiment [7] and in experiment [5] was “inactive” each time.
In the case of `N=C(N)SCCc1cnc[nH]1`, the Potency result in experiment [1], in experiment [2], in experiment [7], in experiment [4], in experiment [5] and in experiment [6] was “inactive” each time. Besides, the compound was classed as inactive in experiment [8].
For `O=C(O)c1ccccc1Nc1cccc(OCc2ccc3ccccc3n2)c1`, the Potency result in experiment [1], in experiment [2], in experiment [7] and in experiment [5] was “inactive” each time.
Regarding `Nc1ccc2c3c(cccc13)C(=O)NC2=O`, the Potency result in experiment [1], in experiment [2] and in experiment [7] was “inactive” each time.
As to `NC(=O)c1cc[n+](CC2=C(C(=O)O)N3C(=O)[C@@H](NC(=O)[C@@H](c4ccccc4)S(=O)(=O)[O-])[C@H]3SC2)cc1`, the Potency entry in experiment [1], in experiment [2], in experiment [7], in experiment [4], in experiment [5] and in experiment [6] was “inactive” each time.
For the compound `c1ccc(C2CN3CCSC3=N2)cc1` (configuration not stated), the Potency result in experiment [1], in experiment [2], in experiment [7], in experiment [5] and in experiment [6] was “inactive” throughout.
As to `CC#CCOC(=O)c1c(C)nc2sc3c(c2c1N)CCC(O)C3` (configuration not stated), the Potency result in experiment [1], in experiment [2], in experiment [7] and in experiment [5] was “inactive” in each case.
On to `Nc1ncnc2c1ncn2C1CCCO1` (configuration not stated), for which the Potency result in experiment [1], in experiment [2], in experiment [7], in experiment [4] and in experiment [5] was “inactive” in each case.
As for `NCCCNCCCCNCCCN`, the Potency result in experiment [1], in experiment [2], in experiment [7], in experiment [4], in experiment [5] and in experiment [6] was “inactive” throughout.
Regarding `COC1(C2=NCCN2)COc2ccccc2O1` (configuration not stated), the Potency result in experiment [1], in experiment [2], in experiment [7], in experiment [4] and in experiment [5] was “inactive” each time. Also, the result in experiment [8] was inactive.
Turning to `CCCCOc1cc(CC2CNC(=O)N2)ccc1OC` (configuration not stated), the Potency entry in experiment [1], in experiment [2], in experiment [7], in experiment [4], in experiment [5] and in experiment [6] was “inactive” in each case. In addition, the result in experiment [8] was inactive.
Take `O=c1oc(Cl)c(Cl)c2ccccc12`: the Potency entry in experiment [1], in experiment [2], in experiment [7] and in experiment [5] was “inactive” in each case.
For the compound `CC(N)(Cc1ccc(O)c(O)c1)C(=O)O` (configuration not stated), the Potency result in experiment [1], in experiment [2], in experiment [7] and in experiment [5] was “inactive” in each case.
As for `CCCCCC[C@@H]([C@@H](C)O)n1cnc2c(N)ncnc21`, the Potency result in experiment [1], in experiment [2], in experiment [7], in experiment [4] and in experiment [5] was “inactive” each time.
For the compound `O=C(O)C1CCCNC1` (configuration not stated), the Potency result in experiment [1], in experiment [2], in experiment [7], in experiment [4], in experiment [5] and in experiment [6] was “inactive” each time. Moreover, the outcome in experiment [8] was inactive.
Take `C[C@H](NC(=O)/C(C#N)=C/c1ccc(O)c(O)c1)c1ccccc1`: the Potency is 12.6 µM (active) in experiment [1], 10 µM (active) in experiment [3] and 12.6 µM (active) in experiment [7]. Besides, the Potency entry in experiment [5] is “inactive”.
As for `COc1ccc2c(c1)c(CC(=O)O)c(C)n2C(=O)c1ccccc1`, the Potency entry in experiment [1], in experiment [3], in experiment [7] and in experiment [5] was “inactive” each time.
For `CCCCCCCCCCC/C=C\C(C)(C)/C=C\CCCC(=O)O`, the Potency result in experiment [1], in experiment [2] and in experiment [7] was “inactive” in each case. Moreover, the Potency in experiment [6] was 25.1 µM (active).
Regarding `O=C(O)c1ccccc1Nc1ccccc1`, the Potency entry in experiment [1], in experiment [3], in experiment [7], in experiment [4] and in experiment [5] was “inactive” in each case.
Turning to `CCCCOC(=O)NS(=O)(=O)c1sc(CC(C)C)cc1-c1ccc(Cn2c(CC)nc3c(C)cc(C)nc32)cc1`, the results for the Potency in experiment [1], in experiment [3] and in experiment [7] were 11.2 µM (active), 7.94 µM (active) and 12.6 µM (active), respectively. In addition, the Potency result in experiment [5] was “inactive”.
As for `NC(N)=N[C@@H](CCC(=O)O)C(=O)O`, the Potency entry in experiment [1], in experiment [3], in experiment [7], in experiment [4] and in experiment [5] was “inactive” in each case.
On to `C=CCN1CCc2c(cc(O)c(O)c2Cl)C(c2ccccc2)C1` (configuration not stated), for which the Potency in experiment [1] was 12.6 µM (active); in experiment [3] it was 3.55 µM (active); in experiment [7], 7.08 µM (active). Also, the Potency entry in experiment [5] is “inactive”.
In the case of `CC[C@@H]1Cc2cc(O)ccc2C2=C1c1ccc(O)cc1C[C@H]2CC`, the values for the Potency in experiment [1], in experiment [3] and in experiment [7] were 11.2 µM (active), 4.47 µM (active) and 11.2 µM (active), respectively. For the same compound, the Potency result in experiment [5] was “inactive”.
`CCCOC(=O)c1c(-c2ccccc2)nc(CC)c(C(=O)SCC)c1CCC`: the Potency in experiment [1] was 12.6 µM (active); in experiment [3], 10 µM (active); in experiment [7], 17.8 µM (active). The Potency result in experiment [4] and in experiment [5] was “inactive” each time.
